Measurements published in PubChem BioAssay.
Calls of active or inactive are those of the source. Unless noted, no rule for the calls is given here.

Experiments:
[1] = compounds binding Alexa647 anti-His antibody – biochemical, small-molecule microarray, 635 nm fluorescence, artefact control for SMM control protein annotation, primary screen (AID 1128); conditions: higher = more signal;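 also: score merges feature fluorescence with signal-to-noise for each printed compound spot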
[2] = test system: Human papillomavirus type 1a E7 protein (residues 1-88); assay: HPV1a E7 small-molecule binders, primary screen, biochemical, small-molecule microarray, residues 1-88, 635 nm (AID 1129); conditions: small-molecule microarray binding, fluorescence 635 nm; higher = more signal
[3] = target: Focal adhesion kinase 1 (Homo sapiens) (UniProt Q05397); assay: PTK2 protein binding on printed compound slides – biochemical, small-molecule microarray, 635/667 nm fluorescence, BSA, DTT, primary screen (AID 1130); conditions: 635 nm fluorescence, higher = more signal;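 also: composite of spot emission at 667 nm and signal to noise over triplicate slides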
[4] = test system: Fibrinogen (Alexa647-labelled); assay: Alexa647-fibrinogen binding to printed small molecules – biochemical, small-molecule microarray, 635/667 nm fluorescence, artefact control for SMM control-protein annotation, profiling panel (AID 1131); conditions: fibrinogen-A647 binding fluorescence, higher = more signal;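 also: z-score merges 667 nm fluorescence with per-spot signal-to-noise over triplicate slides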
[5] = target: Follistatin (Homo sapiens) (UniProt P19883); assay: FST protein binding to printed compounds – biochemical, small-molecule microarray, 635/667 nm fluorescence, primary screen (AID 1132); conditions: 635 nm fluorescence, higher = more signal
[6] = target: Fibroblast growth factor 2 (Homo sapiens) (UniProt P09038); assay: basic fibroblast growth factor binding to printed compounds – biochemical, small-molecule microarray, 635/667 nm fluorescence, primary screen (AID 1133); conditions: FGF2, fluorescence 635/667, higher = more signal
[7] = JC-1 mitochondrial potential readout, lung cancer cells – cell-based, A549, JC-1 fluorescence, basal, 24 h, 100 nL, profiling panel (AID 1138); conditions: higher = more signal;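 also: A549 lung adenocarcinoma cells under basal conditions with no added stimulus; test concentration not given here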
Lefty1 = Lefty1 protein binding to printed compounds – biochemical, small-molecule microarray, 635/667 nm fluorescence, primary screen (AID 1139); conditions: fluorescence 635/667, higher = more signal
[8] = test system: wheat germ agglutinin (Triticum aestivum), Alexa647-labelled; assay: Alexa647-WGA lectin binding to printed small molecules – biochemical, small-molecule microarray, 635/667 nm fluorescence, artefact control for SMM control-protein annotation, profiling panel (AID 1140); conditions: WGA-A647 binding, 635 nm fluorescence, higher = more signal;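 also: score merges 667 nm feature emission with signal to noise over triplicate slides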
[9] = target: Luciferin 4-monooxygenase (Photinus pyralis) (UniProt P08659); assay: inhibition of purified Photinus pyralis luciferase – biochemical, luminescence, purified enzyme, 2006 set, primary screen (AID 1141); conditions: purified firefly luciferase, SteadyGlo luminescence, 30 min; higher = more signal, called active from +8 up or from −8 down;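 also: cell-free assay with purified firefly luciferase at 100 ng per well in PBS; test concentration not given here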
[10] = test system: Wnt5a (protein binding on small-molecule microarray); assay: small molecules binding Wnt5a protein – biophysical, small-molecule microarray, 635/667 nm fluorescence, primary screen (AID 1142); conditions: 635 nm fluorescence, higher = more signal;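 also: fluorescence read at 667 nm with signal to noise per printed feature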
[11] = ATP-based viability of Huh7 replicon cells – cell-based, CellTiter-Glo luminescence, basal, 48 h, cytotoxicity control for HCV replication inhibitor project, primary screen (AID 1143); conditions: higher = more signal, called active from +8 up or from −8 down;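 also: Huh7 hepatoma cells carrying a hepatitis C replication reporter with no stimulus; test concentration not given here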
[12] = Pseudomonas biofilm growth suppression – PAO1 strain, BacTiter-Glo luminescence, LB-PBS, primary screen (AID 1144); conditions: P. aeruginosa PAO1 biofilm, 12 h, higher = more signal
[13] = basal CRE-LacZ reporter activity in PC12 – cell-based, unstimulated, primary screen (AID 1145); conditions: no forskolin, luminescence, 4.5 h, higher = more signal, called active from +8 up or from −8 down
[14] = forskolin-driven CRE-LacZ activity in PC12 – cell-based, CRE-LacZ reporter, forskolin-stimulated, primary screen (AID 1146); conditions: luminescence, 4.5 h, higher = more signal, called active from +8 up or from −8 down;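 also: PC12 cells with 6xCRE LacZ reporter stimulated by forskolin 10 µM; beta-galactosidase reporter signal reflecting CREB driven transcription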
[15] = target: Streptavidin (Streptomyces avidinii) (UniProt P22629); assay: compounds binding control protein streptavidin – biophysical, small-molecule microarray, 635/667 nm fluorescence, artefact control for SMM compound annotation, primary screen (AID 1147); conditions: higher = more signal;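 also: signal reflects streptavidin binding to arrayed compounds as a control protein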
[16] = probe aInhba binding on compound microarray – biochemical, small-molecule microarray, 635/667 nm fluorescence, primary screen (AID 1148); conditions: higher = more signal;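 also: score merges 667nm spot fluorescence with signal-to-noise for antibody binding to printed compounds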
Torsin-1A (Homo sapiens) [17] = target: Torsin-1A (Homo sapiens) (UniProt O14656); assay: TOR1A wild-type binding on microarray – cell lysate, small-molecule microarray, lysate, 635/667 nm, primary screen (AID 1149); conditions: COS7 hTOR1A-WT lysate, 635 nm fluorescence, higher = more signal
Torsin-1A (Homo sapiens) [18] = target: Torsin-1A (Homo sapiens) (UniProt O14656); assay: torsin A mutant lysate binding on microarrays – cell lysate, small-molecule microarray, COS7 lysate, 635/667 nm fluorescence, primary screen (AID 1150); conditions: COS7 hTOR1A mutant lysate, 635 nm fluorescence, higher = more signal;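 also: score pools 667 nm emission and signal to noise measuring lysate protein binding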
[19] = test system: Sonic hedgehog protein (Shh); assay: Sonic hedgehog microarray binding compounds – biochemical, small-molecule microarray, 635/667 nm fluorescence, primary screen (AID 1151); conditions: 635 nm fluorescence, higher = more signal;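 also: Shh protein binding to compounds spotted on small-molecule microarray slides; score combines spot fluorescence intensity with signal-to-noise across triplicate slides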

Fibroblast growth factor 2 (Homo sapiens), sequence (P09038 whole entry, looked up): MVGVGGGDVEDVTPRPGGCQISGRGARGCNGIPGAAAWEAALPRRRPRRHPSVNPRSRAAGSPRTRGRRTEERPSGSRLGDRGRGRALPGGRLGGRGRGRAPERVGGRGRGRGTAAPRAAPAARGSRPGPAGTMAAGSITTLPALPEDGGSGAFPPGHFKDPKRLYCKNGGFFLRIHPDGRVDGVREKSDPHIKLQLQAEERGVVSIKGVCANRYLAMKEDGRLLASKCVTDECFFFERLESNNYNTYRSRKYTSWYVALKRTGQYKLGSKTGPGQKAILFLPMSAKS
Luciferin 4-monooxygenase (Photinus pyralis), sequence (P08659 whole entry, looked up): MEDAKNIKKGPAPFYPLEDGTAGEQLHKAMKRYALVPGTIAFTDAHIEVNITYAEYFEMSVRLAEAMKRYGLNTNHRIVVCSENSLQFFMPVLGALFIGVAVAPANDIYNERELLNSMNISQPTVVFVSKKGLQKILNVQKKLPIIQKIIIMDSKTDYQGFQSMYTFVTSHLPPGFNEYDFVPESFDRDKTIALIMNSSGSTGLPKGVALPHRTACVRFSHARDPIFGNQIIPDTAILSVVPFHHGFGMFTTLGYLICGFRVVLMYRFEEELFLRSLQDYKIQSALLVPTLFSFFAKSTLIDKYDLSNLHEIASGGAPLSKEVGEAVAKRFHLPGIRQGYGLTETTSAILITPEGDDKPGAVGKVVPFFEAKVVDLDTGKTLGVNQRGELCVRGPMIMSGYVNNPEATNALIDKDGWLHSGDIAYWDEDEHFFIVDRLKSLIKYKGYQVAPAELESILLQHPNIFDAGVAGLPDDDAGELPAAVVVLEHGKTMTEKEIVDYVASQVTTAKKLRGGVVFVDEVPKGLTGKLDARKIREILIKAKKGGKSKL
Torsin-1A (Homo sapiens), sequence (O14656 whole entry, looked up): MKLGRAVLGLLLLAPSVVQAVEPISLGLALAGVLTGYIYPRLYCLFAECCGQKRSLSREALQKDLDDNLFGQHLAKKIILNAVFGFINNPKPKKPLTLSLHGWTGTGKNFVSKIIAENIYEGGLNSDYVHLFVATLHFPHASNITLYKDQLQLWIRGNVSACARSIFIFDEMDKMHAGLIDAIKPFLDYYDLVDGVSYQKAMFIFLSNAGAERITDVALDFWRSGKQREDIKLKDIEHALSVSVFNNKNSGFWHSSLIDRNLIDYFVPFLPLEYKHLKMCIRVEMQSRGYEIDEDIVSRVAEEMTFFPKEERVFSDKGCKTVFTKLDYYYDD
Streptavidin (Streptomyces avidinii), sequence (P22629 whole entry, looked up): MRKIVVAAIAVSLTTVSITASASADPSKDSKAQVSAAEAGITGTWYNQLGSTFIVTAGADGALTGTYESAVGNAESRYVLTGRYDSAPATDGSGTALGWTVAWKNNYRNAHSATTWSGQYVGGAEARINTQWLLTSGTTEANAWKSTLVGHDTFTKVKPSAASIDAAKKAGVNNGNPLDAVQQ
Follistatin (Homo sapiens), sequence (P19883 whole entry, looked up): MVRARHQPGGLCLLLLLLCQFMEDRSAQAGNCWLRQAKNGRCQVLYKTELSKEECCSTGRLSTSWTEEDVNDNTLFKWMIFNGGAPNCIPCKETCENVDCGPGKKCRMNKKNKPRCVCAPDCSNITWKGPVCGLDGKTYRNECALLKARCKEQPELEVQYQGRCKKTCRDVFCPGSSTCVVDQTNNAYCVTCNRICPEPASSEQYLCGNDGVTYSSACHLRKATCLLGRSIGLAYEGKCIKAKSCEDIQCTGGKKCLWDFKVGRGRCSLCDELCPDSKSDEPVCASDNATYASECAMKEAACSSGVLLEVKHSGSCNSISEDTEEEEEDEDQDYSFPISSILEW
Focal adhesion kinase 1 (Homo sapiens), sequence (Q05397 whole entry, looked up): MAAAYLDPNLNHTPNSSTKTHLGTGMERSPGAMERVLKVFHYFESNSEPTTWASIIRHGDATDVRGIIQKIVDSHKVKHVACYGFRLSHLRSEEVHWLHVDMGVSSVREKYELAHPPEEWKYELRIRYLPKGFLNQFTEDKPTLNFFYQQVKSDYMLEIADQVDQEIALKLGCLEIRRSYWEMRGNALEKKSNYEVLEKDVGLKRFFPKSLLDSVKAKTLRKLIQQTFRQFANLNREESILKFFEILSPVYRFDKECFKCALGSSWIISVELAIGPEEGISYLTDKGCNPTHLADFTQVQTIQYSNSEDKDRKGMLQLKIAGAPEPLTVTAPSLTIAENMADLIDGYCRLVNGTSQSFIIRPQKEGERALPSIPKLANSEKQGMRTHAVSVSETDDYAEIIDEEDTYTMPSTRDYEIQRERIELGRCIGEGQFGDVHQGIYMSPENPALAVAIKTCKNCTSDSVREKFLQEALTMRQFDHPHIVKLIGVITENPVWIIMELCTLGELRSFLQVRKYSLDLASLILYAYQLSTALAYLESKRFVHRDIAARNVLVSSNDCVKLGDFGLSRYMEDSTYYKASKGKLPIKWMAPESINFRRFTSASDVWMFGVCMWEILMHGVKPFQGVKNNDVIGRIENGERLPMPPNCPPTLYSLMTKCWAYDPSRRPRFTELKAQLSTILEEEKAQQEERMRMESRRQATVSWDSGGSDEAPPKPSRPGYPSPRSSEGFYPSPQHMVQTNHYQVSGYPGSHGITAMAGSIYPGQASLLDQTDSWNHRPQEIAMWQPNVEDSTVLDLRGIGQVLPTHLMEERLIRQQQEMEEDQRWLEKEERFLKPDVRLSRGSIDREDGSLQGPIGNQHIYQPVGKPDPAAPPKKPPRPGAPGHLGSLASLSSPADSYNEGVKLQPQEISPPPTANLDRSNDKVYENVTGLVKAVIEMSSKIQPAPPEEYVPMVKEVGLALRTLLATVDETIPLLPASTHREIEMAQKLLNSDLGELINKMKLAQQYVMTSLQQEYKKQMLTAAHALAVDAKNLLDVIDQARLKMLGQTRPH

| Compound | composite z-score [1] | composite z-score [2] | composite z-score [3] | composite z-score [4] | composite z-score [5] | composite z-score [6] | z-score [7] | composite z-score (Lefty1) | composite z-score [8] | z-score [9] | composite z-score [10] | z-score [11] | z-score [12] | z-score [13] | z-score [14] | composite z-score [15] | composite z-score [16] | composite z-score (Torsin-1A (Homo sapiens) [17]) | composite z-score (Torsin-1A (Homo sapiens) [18]) | composite z-score [19] |
| --- | --- | --- | --- | --- | --- | --- | --- | --- | --- | --- | --- | --- | --- | --- | --- | --- | --- | --- | --- | --- |
| CC(C)NC(=O)[C@@]1(Cc2ccccc2I)c2ccccc2C(=O)N(Cc2ccccc2C(F)(F)F)[C@H]1c1ccc(CO)cc1 | 0.992 | 0.906 | 0.601 | 0.75 | 0.464 | 0.125 | 1.29 | 0.266 | 1.15 | -0.793 (inactive) | 0.0851 | -1.7 (inactive) | 0.358 (inactive) | 0.856 (inactive) | -0.151 (inactive) | -0.503 | 0.225 | -0.158 | 0.644 | 0.66 |
| CC1C=C(CCCO)C=C(C(=O)OCCS(C)(=O)=O)C(C(=O)OCCS(C)(=O)=O)=CN1Cc1cccc(OC(F)(F)F)c1 (stereo not given) | 1 | 0.799 | -0.0696 | 1.02 | 0.0361 | -0.356 | 0.848 | -0.309 | 0.785 | -0.234 (inactive) | 0.0382 | -0.911 (inactive) | -0.846 (inactive) | -0.364 (inactive) | 0.56 (inactive) | 1.28 | 0.288 | 0.887 | 0.893 | -0.0368 |
| COCCOC(=O)N1C(=O)[C@@]2(c3ccccc31)[C@H](c1ccccc1OCCO)N1[C@H](c3ccccc3)[C@H](c3ccccc3)OC(=O)[C@H]1[C@@H]2C(=O)N1CCc2cc(OC)c(OC)cc2C1 | 1.14 | 0.659 | 0.413 | 0.457 | 1.27 | 1.36 | -1.03 | 0.756 | 0.435 | -0.209 (inactive) | 0.212 | -3.53 (inactive) | -1.04 (inactive) | 0.0736 (inactive) | 2.88 (inactive) | 0.02 | 0.255 | 0.517 | 0.546 | 1.24 |
| O=c1c2ccc(Br)cc2nc(-c2ccccc2)n1Cc1cccc(O)c1 | 0.741 | 0.988 | 0.551 | 0.671 | 0.346 | 0.283 | 0.836 | -0.0693 | 1.05 | -0.273 (inactive) | 0.153 | -0.913 (inactive) | 0.32 (inactive) | 0.272 (inactive) | -1.17 (inactive) | 0.669 | 0.229 | 1.45 | 1.88 | 0.332 |
| CN(C)CCCCNC(=O)[C@H]1C[C@H]2C(=O)N[C@@H](CCCC[N+](C)(C)C)C(=O)N2[C@H]1c1cccc(OCCO)c1 | 1.06 | 0.809 | 0.373 | 0.54 | 1.35 | 1.67 | -0.312 | 1.35 | 0.115 | 0.53 (inactive) | 0.446 | -0.255 (inactive) | -1.16 (inactive) | -0.659 (inactive) | -0.197 (inactive) | 0.773 | 0.0228 | 1.04 | 1.01 | 2.01 |
